The list is not random: actives were taken first. Their share in the collection is about 0.37%.
Rac1 mut GTP – alters GTP binding to activated mutant human Rac1 | P63000 | GST-Rac1 activated beads, fluorescent GTP binding, flow cytometry; actives lie on both sides; 100% means binding = to untreated wells | percent activity (GTP binding), % at 10 µM | hit rate 0.11% among 190,000;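 active = GTP binding at least 20 percentage points away from the 100% baseline, in either direction, so actives lie on both sides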
Rab2 wt GTP – changes GTP binding to wildtype dog Rab2A, up or down; P61105; GST-Rab2 wt beads, Bodipy-GTP binding, flow cytometry; GTP binding activity, % at 10 µM; hit rate 0.19% among 190,000; AID 760;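 active = GTP binding activity at least 20 points away from 100%, either lowered or raised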;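 also: 0% = beads with excess unlabeled GTP and 100% = no-compound control corrected for plate trend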
Rac1 wt modul – alters GTP binding to wildtype human Rac1; hit rate 0.27% among 190,000; GST-Rac1 beads, fluorescent GTP binding, flow cytometry; actives lie on both sides; 0 = cold GTP competed, 100 = untreated; AID 757; GTP binding activity (% of control), % at 10 µM;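 active = GTP binding activity at least 20 points away from the 100% control level, either lower or higher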
Rab7 wt GTP bind – alters GTP binding to wildtype dog Rab7. GST-Rab7 beads, fluorescent GTP binding, flow cytometry; actives lie on both sides; untreated = 100%, excess cold GTP = 0%. GTP binding activity (percent of control), % at 10 µM. hit rate 0.055% among 190,000. AID 758;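 active = fluorescent GTP binding to Rab7 beads changed by at least 20 points from the 100% baseline, either direction, mostly lower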;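 also: median green fluorescence of bound Bodipy-FL-GTP per Rab7 bead population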
Cdc42 wt – human Cdc42 wildtype GTP binding change, either direction. hit rate 0.2% among 190,000. percent activity (GTP binding), % at 10 µM. AID 761. GST-Cdc42 beads, Bodipy-GTP binding, flow cytometry; actives lie on both sides. P60953;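 active = percent activity GTP binding at least 20 points away from the 100% baseline, either down as inhibitor or up as activator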;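 also: median bead fluorescence of bound Bodipy-FL-GTP at 100 nM; 0% = excess unlabeled GTP control and 100% = no compound control; below 100% means less GTP binding so inhibitor and above means activator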
Target sequence (P60953 whole entry, looked up): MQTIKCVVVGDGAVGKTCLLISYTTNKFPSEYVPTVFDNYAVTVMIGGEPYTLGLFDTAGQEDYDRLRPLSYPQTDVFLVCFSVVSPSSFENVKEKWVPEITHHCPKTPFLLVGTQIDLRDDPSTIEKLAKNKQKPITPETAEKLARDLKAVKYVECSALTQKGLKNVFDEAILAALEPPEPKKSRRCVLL
HRas wt GTP – human HRas wildtype GTP binding, change in either direction; GST-Ras wt beads, Bodipy-FL-GTP binding, flow cytometry; actives lie on both sides; GTP binding activity, % at 10 µM; hit rate 0.14% among 190,000;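 active = GTP binding activity at least 20% away from the 100% baseline, either lowered as inhibitor or raised as activator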;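 also: 0% = unlabeled GTP competition control and 100% = no-compound control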
Target sequence (P01112 whole entry, looked up): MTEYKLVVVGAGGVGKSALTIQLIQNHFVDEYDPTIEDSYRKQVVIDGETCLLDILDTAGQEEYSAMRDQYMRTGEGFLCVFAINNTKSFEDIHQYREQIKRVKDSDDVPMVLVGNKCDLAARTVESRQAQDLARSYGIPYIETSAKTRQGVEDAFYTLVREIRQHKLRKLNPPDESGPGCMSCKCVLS
* marks the source's active call; other numbers are inactive results; [ ] = another dose, or the depositor's remark.

SMILES | Rac1 mut GTP | Rab2 wt GTP | Rac1 wt modul | Rab7 wt GTP bind | Cdc42 wt | HRas wt GTP
O=C(COC(=O)c1cc(S(=O)(=O)N2CCCCC2)ccc1N1CCOCC1)NCCc1ccc(F)cc1 | 91 | 91 | 90 | 87 | 90 | 88
N#CCc1c(C#N)c(N)nc(N2CCN(S(=O)(=O)c3ccccc3)CC2)c1C#N | 94 | 94 | 95 | 97 | 95 | 93
O=C(NNc1nc(-c2ccccc2)c2cc(Br)ccc2n1)c1ccc(S(=O)(=O)N2CCOCC2)cc1 | 87 | 75* | 67* | 84 | 82 | 81
COc1cc(OC)cc(C2=NCCN2)c1 | 96 | 97 | 93 | 95 | 96 | 93
Cc1nc2c(ccc3c([N+](=O)[O-])cccc32)c(C)c1C | 99 | 102 | 103 | 110 | 100 | 100
Cc1cc2nc3c(=O)n(C4CCCCC4)c(=O)[nH]c3nc2cc1N | 87 | 73* | 74* | 93 | 79* | 76*
O=C1/C(=C\c2ccc(-c3ccccc3Cl)o2)SC(=S)N1CC1CCCO1 (stereo not given) | 59* | 62* | 59* | 68* | 63* | 55*
CN1CCN(C(=O)C2=C[C@H](c3csc4ccccc34)C[C@H](OCCCCO)O2)CC1 | 97 | 96 | 97 | 95 | 95 | 96
O=C(Nc1cccc(S(=O)(=O)N2CCCC2)c1)c1ccc2c(c1)OCO2 | 94 | 90 | 90 | 92 | 99 | 92
O=C(NCc1nc2ccccc2[nH]1)C1=C[C@H](c2ccc3c(c2)OCO3)C[C@H](OCCCCO)O1 | 96 | 97 | 95 | 100 | 97 | 96
COc1cc2c(cc1OC)-c1cc(NCc3ccccn3)nc(=O)n1CC2 | 84 | 80 | 83 | 87 | 79* | 79*
COc1ccc(C)cc1NC(=O)COC(C)=O | 107 | 108 | 137*[activator] | 103 | 120*[activator] | 105
Cc1ccc(/C=N/NC(=O)CNC(=O)c2ccc(S(=O)(=O)N(C)C)cc2)o1 | 102 | 101 | 112 | 107 | 101 | 101
O=C(COC(=O)c1cc(Br)c(Br)s1)NCCC1=CCCCC1 | 91 | 90 | 93 | 99 | 93 | 93
COC(=O)C1=NN(C(=O)c2cccc(Br)c2)C(O)(c2ccc(Cl)cc2)C1 (stereo not given) | 79* | 82 | 85 | 94 | 78* | 85
CCn1c(SCC(=O)O)nnc1-c1cc2c(C)nn(-c3ccccc3)c2s1 | 90 | 81 | 79* | 85 | 83 | 83
COc1ccc2nc(/C(C#N)=C\c3ccc(C(=O)O)cc3)[nH]c2c1 | 85 | 86 | 77* | 96 | 78* | 86
CCn1c(O)c(/C=C/C=C/C=Nc2ccccc2)sc1=S | 93 | 98 | 94 | 102 | 95 | 96
Cc1ccccc1Nc1n[nH]c(C)c1[N+](=O)[O-] | 100 | 99 | 99 | 98 | 98 | 97
CC1(C)CC(=O)C(C=NCCN2CCNCC2)=C(O)C1 | 98 | 100 | 96 | 107 | 98 | 100
Cc1nc2ccccn2c1-c1csc(Nc2cccc(O)c2)n1 | 87 | 82 | 75* | 88 | 82 | 83
O=C(COC(=O)C1(c2ccccc2F)CCCC1)NCc1cccs1 | 96 | 100 | 101 | 96 | 100 | 98
Cc1ccccc1-c1nnn(C/C(N)=N/O)n1 | 94 | 98 | 99 | 106 | 96 | 100
COc1ccc(-c2cnc[nH]2)cc1 | 95 | 96 | 99 | 100 | 97 | 97
CNC(=O)C(C)NS(=O)(=O)c1ccc(F)cc1 (stereo not given) | 36* | 36* | 34* | 27* | 37* | 40*
SMILES | Rac1 mut GTP | Rab2 wt GTP | Rac1 wt modul | Rab7 wt GTP bind | Cdc42 wt | HRas wt GTP
COc1cccc(N2CCN(C(=O)CCCCCNc3nc(=S)[nH]c4ccccc34)CC2)c1 | 89 | 83 | 74* | 98 | 79* | 83
COc1ccc(CCNC(=O)c2ccc(CNc3nc(=S)[nH]c4ccccc34)cc2)cc1OC | 96 | 101 | 96 | 105 | 102 | 98
O=C(NN1C(=O)C2C3CCC(O3)C2C1=O)c1ccco1 (stereo not given) | 100 | 100 | 104 | 99 | 101 | 102
COc1cc(NC(=O)c2cccs2)c(OC)cc1NC(=O)CCC(=O)Nc1cccc2ncccc12 | 81 | 71* | 67* | 81 | 74* | 73*
Cc1cc2[nH]c3c(c[n+](C)c4ccccc34)c2cc1C | 94 | 87 | 76* | 94 | 85 | 87
COc1ccc(-c2c(C)[nH]n3c(=O)c(Cc4ccccc4)c(C)nc23)cc1 | 93 | 77* | 87 | 93 | 95 | 81
Cc1cc(-c2n[nH]c(=S)n2/N=C/C(Cl)=C/c2ccccc2)n[nH]1 | 85 | 85 | 85 | 77* | 92 | 77*
CCOC(=O)c1cc(C(=O)OCC)c(=O)[nH]c1N1CCCC1 | 50* | 54* | 51* | 24* | 56* | 57*
O=C(O)C1=C[C@H](c2ccc(Br)cc2)C[C@H](OCc2ccc(CO)cc2)O1 | 69* | 74* | 75* | 94 | 71* | 78*
COc1ccc(-n2cc(-c3ccccc3)c3c(N4CCOCC4)ncnc32)cc1 | 98 | 96 | 99 | 94 | 97 | 97
O=C(Oc1ccc(C(=S)N2CCOCC2)cc1Br)c1cc(Cl)ccc1Cl | 95 | 96 | 99 | 98 | 97 | 98
COc1ccc(/C=N/n2c(N)c(S(=O)(=O)c3cccs3)c3nc4ccccc4nc32)cc1OC | 74* | 49* | 57* | 75* | 61* | 56*
O=c1c2ccccc2nc2c3ccccc3c(NCCO)nn12 | 78* | 62* | 63* | 101 | 58* | 62*
Cn1c(=O)c2c(nc(N3CCc4ccccc4C3)n2C)n(C)c1=O | 83 | 81 | 69* | 85 | 80* | 81
NS(=O)(=O)c1ccc(CNC(=O)c2csc3c2CCCC3)cc1 | 95 | 103 | 105 | 109 | 97 | 101
O=c1cc(-c2ccccc2)n(S(=O)(=O)c2ccccc2)o1 | 100 | 96 | 101 | 95 | 98 | 97
c1ccc2oc(-c3csc(N4CCOCC4)n3)cc2c1 | 97 | 94 | 96 | 97 | 92 | 95
Cc1ccc(O)c(C(=O)c2cnn(C(=O)Cc3csc(C)n3)c2)c1 | 91 | 85 | 93 | 79* | 83 | 77*
CCn1c2ccccc2c2nnc(SCC(=O)NCCOC)nc21 | 99 | 35* | 105 | 100 | 97 | 101
